The results in this text go back to article PMC7862700, “An all-to-all approach to the identification of sequence-specific readers for epigenetic DNA modifications on cytosine”.

Common to all, as to assay: DAPPL (digital affinity profiling via proximity ligation, sequencing); 10 mM Tris-HCl pH 7.5, 50 mM NaCl, 1 mM DTT, 4% glycerol, room temperature, 30 min; GST-TFs on glutathione beads, 16-mer random dsDNA library, 0.1% formaldehyde crosslink after washing; high values mean tight binding
One experiment has as its target T1, FLI1 (Homo sapiens, UniProt Q01543 1-452).
T1 sequence: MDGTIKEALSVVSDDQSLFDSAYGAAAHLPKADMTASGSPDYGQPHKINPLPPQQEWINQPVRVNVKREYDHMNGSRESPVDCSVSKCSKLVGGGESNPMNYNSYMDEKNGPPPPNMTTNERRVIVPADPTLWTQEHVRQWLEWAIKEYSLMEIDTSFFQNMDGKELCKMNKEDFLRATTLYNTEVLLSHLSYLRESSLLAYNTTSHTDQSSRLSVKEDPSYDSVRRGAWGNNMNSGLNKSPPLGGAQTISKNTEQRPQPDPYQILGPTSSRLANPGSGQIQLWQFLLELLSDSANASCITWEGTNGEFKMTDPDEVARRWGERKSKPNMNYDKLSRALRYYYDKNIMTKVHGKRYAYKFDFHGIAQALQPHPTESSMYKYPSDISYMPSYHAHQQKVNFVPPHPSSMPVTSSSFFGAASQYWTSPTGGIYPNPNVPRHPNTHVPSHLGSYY
The note with it: protein: recombinant; tags: N-terminal GST; dsDNA, one strand shown. The procedure, abridged: (§1)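 Yeast served to express human transcription factors as GST fusions, which were then captured on glutathione beads and labelled with DNA barcodes. Pooled with a tag-only sample, they were incubated with 200 nmole of a 16-mer random double-stranded DNA library for 30 min at room temperature in Tris/NaCl/DTT/glycerol buffer, washed, crosslinked with 0.1% formaldehyde, ligated by proximity, amplified by PCR and sequenced. Dividing each hexamer's read frequency for a factor by its frequency for the tag-only sample gives the binding signal.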

A further experiment concerns the target T2, ELK1 (Homo sapiens, UniProt P19419 1-428).
T2 sequence: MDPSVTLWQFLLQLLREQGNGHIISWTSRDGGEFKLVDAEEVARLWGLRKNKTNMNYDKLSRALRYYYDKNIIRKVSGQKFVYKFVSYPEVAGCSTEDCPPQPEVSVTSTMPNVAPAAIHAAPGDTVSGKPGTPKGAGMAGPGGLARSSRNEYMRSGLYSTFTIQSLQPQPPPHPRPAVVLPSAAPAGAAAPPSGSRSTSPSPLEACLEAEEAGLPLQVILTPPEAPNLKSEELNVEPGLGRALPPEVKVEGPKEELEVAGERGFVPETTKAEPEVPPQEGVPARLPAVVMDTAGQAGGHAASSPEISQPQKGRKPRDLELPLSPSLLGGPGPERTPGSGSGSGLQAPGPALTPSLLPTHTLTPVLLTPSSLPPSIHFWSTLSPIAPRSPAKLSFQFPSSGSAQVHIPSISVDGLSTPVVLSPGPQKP
The note with it: protein: recombinant; tags: N-terminal GST; dsDNA, one strand shown. The procedure, abridged:
as §1

The target of a further experiment is T3, GABPA (Homo sapiens, UniProt Q06546 1-454).
T3 sequence: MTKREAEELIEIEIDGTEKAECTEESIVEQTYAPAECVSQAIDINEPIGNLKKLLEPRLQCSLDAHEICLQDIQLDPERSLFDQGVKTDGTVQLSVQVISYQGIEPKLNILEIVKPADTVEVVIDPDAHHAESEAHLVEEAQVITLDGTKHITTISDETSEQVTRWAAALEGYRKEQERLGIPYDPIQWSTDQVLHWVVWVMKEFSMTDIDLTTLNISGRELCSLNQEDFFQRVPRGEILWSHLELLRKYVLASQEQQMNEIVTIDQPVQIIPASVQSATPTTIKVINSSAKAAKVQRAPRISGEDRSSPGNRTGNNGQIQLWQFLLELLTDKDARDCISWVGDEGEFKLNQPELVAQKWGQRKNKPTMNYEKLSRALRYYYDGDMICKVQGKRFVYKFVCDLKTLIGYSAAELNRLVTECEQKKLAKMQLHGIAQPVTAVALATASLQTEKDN
The note with it: protein: recombinant; tags: N-terminal GST; dsDNA, one strand shown. The procedure, abridged:
as §1

In a further experiment the target is T4, ERG (Homo sapiens, UniProt P11308 1-479).
T4 sequence: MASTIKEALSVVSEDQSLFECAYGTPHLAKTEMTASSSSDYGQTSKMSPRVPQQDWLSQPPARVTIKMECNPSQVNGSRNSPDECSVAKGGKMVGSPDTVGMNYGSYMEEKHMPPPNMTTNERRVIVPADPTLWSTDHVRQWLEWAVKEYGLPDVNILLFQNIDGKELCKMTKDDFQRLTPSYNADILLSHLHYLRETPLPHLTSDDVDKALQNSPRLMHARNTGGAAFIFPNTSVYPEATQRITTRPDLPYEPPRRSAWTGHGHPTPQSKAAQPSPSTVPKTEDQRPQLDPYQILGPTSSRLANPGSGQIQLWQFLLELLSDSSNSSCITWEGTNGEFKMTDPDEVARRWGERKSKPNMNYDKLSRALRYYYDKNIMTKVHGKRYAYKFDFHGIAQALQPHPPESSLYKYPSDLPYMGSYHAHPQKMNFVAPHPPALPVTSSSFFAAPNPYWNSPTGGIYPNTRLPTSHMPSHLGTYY
The note with it: protein: recombinant; tags: N-terminal GST; dsDNA, one strand shown. The procedure, abridged:
as §1

The target of another experiment is ELF1 (Homo sapiens, UniProt P32519 1-619). To be noted: protein: recombinant; tags: N-terminal GST; dsDNA, one strand shown. A digest of the protocol: as §1
Sequence of ELF1 (P32519 whole entry): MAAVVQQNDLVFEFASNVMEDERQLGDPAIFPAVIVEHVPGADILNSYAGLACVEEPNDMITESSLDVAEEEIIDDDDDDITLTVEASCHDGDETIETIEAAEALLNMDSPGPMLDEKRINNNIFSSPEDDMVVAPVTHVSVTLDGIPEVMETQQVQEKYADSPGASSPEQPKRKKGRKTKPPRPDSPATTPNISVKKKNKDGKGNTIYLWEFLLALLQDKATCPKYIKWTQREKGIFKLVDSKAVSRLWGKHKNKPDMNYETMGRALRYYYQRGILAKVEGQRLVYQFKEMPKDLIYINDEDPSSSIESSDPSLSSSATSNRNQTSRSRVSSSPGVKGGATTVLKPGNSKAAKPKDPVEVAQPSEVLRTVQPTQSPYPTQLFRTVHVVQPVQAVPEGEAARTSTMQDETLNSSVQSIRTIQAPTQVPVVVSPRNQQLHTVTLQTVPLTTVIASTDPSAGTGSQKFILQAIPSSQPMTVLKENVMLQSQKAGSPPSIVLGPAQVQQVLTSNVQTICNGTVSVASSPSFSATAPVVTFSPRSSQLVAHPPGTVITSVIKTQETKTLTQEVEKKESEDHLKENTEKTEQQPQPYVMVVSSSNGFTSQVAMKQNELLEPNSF
Another experiment has as its target T5, EHF (Homo sapiens, UniProt Q9NZC4 1-300).
T5 sequence: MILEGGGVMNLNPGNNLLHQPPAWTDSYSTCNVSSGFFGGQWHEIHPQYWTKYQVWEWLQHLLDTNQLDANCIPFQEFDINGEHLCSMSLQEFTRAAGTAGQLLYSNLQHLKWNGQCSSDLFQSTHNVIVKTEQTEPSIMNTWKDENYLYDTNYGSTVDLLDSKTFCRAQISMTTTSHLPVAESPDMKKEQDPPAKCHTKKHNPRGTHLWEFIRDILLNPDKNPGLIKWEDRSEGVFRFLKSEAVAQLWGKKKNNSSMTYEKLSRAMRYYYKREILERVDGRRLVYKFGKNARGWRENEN
The note with it: protein: recombinant; tags: N-terminal GST; dsDNA, one strand shown. The procedure, abridged: as §1

A further experiment has as its target SPI1 (Homo sapiens, UniProt P17947 1-270). The note with it: protein: recombinant; tags: N-terminal GST; dsDNA, one strand shown. A digest of the protocol:
as §1

The next experiment deals with SPIB (Homo sapiens, UniProt Q01892 1-262). The note with it: protein: recombinant; tags: N-terminal GST; dsDNA, one strand shown. The procedure, abridged: as §1
Sequence of SPIB (Q01892 whole entry): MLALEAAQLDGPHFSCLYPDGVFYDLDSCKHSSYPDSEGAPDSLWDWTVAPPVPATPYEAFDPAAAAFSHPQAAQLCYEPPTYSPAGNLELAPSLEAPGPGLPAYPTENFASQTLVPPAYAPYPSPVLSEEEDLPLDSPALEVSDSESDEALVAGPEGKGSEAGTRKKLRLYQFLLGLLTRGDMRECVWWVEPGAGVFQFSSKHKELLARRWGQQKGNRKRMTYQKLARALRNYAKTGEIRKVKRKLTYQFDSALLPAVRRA
The next experiment deals with T6, ELK3 (Homo sapiens, UniProt P41970 1-407).
T6 sequence: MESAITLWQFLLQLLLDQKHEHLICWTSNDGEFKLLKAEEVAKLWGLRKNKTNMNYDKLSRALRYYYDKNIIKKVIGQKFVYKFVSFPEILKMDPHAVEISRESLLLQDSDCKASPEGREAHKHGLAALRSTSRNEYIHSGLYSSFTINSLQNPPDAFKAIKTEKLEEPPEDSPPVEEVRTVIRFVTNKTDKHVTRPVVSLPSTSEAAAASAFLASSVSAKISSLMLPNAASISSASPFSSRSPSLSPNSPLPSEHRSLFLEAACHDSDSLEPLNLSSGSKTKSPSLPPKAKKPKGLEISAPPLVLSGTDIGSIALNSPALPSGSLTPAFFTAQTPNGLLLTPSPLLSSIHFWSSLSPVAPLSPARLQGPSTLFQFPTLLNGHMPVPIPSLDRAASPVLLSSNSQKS
The note with it: protein: recombinant; tags: N-terminal GST; dsDNA, one strand shown. The procedure, abridged: as §1

Another experiment deals with T7, FEV (Homo sapiens, UniProt Q99581 1-238).
T7 sequence: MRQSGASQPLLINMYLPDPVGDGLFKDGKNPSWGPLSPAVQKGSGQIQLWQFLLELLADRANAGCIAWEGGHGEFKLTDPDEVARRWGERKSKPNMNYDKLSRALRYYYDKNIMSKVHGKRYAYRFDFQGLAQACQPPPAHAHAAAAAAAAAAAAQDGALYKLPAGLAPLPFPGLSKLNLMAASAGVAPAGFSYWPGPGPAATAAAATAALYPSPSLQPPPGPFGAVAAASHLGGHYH
The note with it: protein: recombinant; tags: N-terminal GST; dsDNA, one strand shown. The procedure, abridged: as §1

For a further experiment, the target named is ETV5 (Homo sapiens, UniProt P41161 1-510). The note with it: protein: recombinant; tags: N-terminal GST; dsDNA, one strand shown. The procedure, abridged:
as §1

A further experiment has as its target HSF1 (Homo sapiens, UniProt Q00613 1-529). To be noted: protein: recombinant; tags: N-terminal GST; chain copies: 3; dsDNA, one strand shown. The procedure, abridged:
as §1

The target in the next experiment is T8, SPIC (Homo sapiens, UniProt Q8N5J4 1-248).
T8 sequence: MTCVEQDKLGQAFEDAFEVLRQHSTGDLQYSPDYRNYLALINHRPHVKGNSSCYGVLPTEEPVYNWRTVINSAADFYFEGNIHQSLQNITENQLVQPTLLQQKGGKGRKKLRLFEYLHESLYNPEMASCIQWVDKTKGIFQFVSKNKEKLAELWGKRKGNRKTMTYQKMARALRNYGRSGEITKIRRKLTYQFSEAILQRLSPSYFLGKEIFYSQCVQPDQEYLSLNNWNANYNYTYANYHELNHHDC
To be noted: protein: recombinant; tags: N-terminal GST; dsDNA, one strand shown. A digest of the protocol:
as §1

For another experiment, the target named is ELF4 (Homo sapiens, UniProt Q99607 1-663). To be noted: protein: recombinant; tags: N-terminal GST; dsDNA, one strand shown. The procedure, abridged:
as §1

In the next experiment the target is T9, ELK4 (Homo sapiens, UniProt P28324-2 1-405).
T9 sequence: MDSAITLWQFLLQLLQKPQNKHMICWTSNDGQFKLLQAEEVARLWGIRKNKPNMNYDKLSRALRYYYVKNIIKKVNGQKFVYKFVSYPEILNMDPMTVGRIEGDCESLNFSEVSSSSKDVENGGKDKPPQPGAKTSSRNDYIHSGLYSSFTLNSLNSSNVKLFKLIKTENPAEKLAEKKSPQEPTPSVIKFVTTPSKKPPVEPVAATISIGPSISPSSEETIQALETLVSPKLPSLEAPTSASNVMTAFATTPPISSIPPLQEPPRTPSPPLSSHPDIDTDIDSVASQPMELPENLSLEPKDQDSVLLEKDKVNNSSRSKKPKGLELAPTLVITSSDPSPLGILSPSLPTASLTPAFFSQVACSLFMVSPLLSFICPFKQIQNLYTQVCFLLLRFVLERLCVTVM
To be noted: protein: recombinant; tags: N-terminal GST; dsDNA, one strand shown. The procedure, abridged: as §1

The target of another experiment is T10, ETV2 (Homo sapiens, UniProt O00321 1-342).
T10 sequence: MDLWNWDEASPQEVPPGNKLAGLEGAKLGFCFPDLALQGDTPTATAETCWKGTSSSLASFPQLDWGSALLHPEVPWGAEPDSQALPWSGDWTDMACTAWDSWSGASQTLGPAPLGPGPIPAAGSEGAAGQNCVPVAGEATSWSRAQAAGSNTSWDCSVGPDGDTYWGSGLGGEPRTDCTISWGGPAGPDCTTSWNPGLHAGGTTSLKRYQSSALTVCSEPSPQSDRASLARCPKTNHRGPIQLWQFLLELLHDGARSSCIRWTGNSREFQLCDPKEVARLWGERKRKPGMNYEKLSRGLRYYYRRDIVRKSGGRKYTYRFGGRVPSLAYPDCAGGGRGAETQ
The note with it: protein: recombinant; tags: N-terminal GST; dsDNA, one strand shown. The procedure, abridged:
as §1

Another experiment addresses T11, ELF3 (Homo sapiens, UniProt P78545 1-371).
T11 sequence: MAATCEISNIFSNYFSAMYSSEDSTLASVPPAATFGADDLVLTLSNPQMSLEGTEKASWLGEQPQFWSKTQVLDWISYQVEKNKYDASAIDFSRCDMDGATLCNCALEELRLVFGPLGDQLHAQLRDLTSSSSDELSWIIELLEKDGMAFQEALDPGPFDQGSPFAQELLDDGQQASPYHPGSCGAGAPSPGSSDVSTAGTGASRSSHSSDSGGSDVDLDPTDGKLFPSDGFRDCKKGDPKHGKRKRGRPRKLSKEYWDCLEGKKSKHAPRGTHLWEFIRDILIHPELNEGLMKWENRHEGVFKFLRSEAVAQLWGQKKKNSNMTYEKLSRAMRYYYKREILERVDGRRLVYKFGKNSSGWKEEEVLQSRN
The note with it: protein: recombinant; tags: N-terminal GST; dsDNA, one strand shown. The procedure, abridged:
as §1

The next experiment addresses CRX (Homo sapiens, UniProt O43186 1-299). To be noted: protein: recombinant; tags: N-terminal GST; dsDNA, one strand shown. The procedure, abridged: as §1
A further experiment has as its target ETV1 (Homo sapiens, UniProt P50549 1-477). To be noted: protein: recombinant; tags: N-terminal GST; dsDNA, one strand shown. A digest of the protocol:
as §1

Sequence of HSF1 (Q00613 whole entry): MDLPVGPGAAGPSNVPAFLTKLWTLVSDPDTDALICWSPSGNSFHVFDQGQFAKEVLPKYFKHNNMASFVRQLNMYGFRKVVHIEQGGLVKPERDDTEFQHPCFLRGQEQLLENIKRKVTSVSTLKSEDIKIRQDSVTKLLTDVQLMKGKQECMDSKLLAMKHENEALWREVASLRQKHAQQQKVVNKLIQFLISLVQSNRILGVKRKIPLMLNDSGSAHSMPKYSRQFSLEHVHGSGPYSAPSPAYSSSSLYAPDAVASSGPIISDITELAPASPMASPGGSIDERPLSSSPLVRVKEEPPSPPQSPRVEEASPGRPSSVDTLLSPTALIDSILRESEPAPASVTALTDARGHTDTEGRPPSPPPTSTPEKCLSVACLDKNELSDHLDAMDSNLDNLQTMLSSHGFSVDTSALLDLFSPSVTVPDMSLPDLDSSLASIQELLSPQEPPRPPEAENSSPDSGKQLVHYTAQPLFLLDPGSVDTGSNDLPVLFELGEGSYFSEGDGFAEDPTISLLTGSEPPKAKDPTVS
Sequence of ELF4 (Q99607 whole entry): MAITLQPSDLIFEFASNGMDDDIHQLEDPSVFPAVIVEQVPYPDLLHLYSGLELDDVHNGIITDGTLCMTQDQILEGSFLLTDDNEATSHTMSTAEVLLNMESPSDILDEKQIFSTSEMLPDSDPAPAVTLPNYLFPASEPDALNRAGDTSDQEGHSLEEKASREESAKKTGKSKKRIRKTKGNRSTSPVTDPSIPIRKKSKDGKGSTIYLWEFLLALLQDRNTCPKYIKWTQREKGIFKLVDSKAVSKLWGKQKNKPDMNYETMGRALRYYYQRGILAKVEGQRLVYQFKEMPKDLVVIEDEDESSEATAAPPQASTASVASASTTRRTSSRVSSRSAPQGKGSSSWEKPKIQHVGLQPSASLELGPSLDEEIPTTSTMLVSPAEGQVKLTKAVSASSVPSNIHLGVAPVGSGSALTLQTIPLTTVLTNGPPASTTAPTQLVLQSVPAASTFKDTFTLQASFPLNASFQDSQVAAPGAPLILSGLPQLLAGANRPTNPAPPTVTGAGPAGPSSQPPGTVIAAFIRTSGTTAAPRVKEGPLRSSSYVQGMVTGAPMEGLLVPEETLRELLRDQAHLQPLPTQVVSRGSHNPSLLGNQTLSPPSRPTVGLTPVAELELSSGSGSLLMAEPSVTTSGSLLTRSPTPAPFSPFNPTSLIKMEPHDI
Sequence of ETV5 (P41161 whole entry): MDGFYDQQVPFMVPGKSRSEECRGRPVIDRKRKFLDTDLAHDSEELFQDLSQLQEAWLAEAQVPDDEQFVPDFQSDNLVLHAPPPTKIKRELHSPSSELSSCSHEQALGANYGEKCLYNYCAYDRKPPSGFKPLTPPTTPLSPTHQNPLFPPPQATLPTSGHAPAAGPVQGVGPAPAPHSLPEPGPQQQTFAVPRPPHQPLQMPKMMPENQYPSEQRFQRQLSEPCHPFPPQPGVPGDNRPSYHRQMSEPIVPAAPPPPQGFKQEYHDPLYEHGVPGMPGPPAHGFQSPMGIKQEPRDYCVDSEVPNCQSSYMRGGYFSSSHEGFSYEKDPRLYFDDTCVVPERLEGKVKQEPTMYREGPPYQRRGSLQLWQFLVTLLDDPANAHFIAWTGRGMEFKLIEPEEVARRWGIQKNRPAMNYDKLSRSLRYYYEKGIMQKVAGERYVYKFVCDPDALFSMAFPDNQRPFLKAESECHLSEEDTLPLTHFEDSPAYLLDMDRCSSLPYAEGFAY
Sequence of CRX (O43186 whole entry): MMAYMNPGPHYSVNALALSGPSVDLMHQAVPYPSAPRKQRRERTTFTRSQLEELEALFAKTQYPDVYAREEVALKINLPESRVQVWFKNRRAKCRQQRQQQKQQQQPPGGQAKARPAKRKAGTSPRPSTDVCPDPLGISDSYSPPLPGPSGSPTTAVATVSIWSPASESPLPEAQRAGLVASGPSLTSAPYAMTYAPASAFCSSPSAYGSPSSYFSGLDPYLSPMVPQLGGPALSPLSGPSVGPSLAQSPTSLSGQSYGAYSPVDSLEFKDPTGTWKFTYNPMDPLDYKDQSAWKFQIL
Sequence of ETV1 (P50549 whole entry): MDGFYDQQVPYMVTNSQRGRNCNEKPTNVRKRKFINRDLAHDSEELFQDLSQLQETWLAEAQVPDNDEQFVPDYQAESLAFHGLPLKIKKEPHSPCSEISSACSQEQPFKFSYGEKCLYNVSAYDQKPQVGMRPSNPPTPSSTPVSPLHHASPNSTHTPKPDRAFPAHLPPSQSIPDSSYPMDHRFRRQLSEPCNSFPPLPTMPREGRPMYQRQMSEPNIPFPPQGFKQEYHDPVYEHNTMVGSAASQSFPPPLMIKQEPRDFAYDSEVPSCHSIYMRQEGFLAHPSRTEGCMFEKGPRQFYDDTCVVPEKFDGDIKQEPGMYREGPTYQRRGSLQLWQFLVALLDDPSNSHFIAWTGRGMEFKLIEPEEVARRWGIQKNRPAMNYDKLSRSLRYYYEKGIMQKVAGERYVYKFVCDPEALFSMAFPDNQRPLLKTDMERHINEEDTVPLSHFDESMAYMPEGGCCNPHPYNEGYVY

Take AATATA: the binding signal was 1.28 fold enrichment (6-mer frequency, TF over GST control) with FLI1; 1.38 fold enrichment (6-mer frequency, TF over GST control) with ELK1; 1.35 fold enrichment (6-mer frequency, TF over GST control) with GABPA; 1.33 fold enrichment (6-mer frequency, TF over GST control) with ERG; 1.37 fold enrichment (6-mer frequency, TF over GST control) with ELF1; 1.42 fold enrichment (6-mer frequency, TF over GST control) in the experiment with EHF. The binding signal is 1.37 fold enrichment (6-mer frequency, TF over GST control) in the experiment with SPI1; 1.28 fold enrichment (6-mer frequency, TF over GST control) in the experiment with SPIB; 1.43 fold enrichment (6-mer frequency, TF over GST control) with ELK3; 1.3 fold enrichment (6-mer frequency, TF over GST control) with FEV; 1.33 fold enrichment (6-mer frequency, TF over GST control) with ETV5; 1.38 fold enrichment (6-mer frequency, TF over GST control) with HSF1. In addition, the binding signal in the experiment with SPIC is 1.29 fold enrichment (6-mer frequency, TF over GST control); with ELF4, 1.3 fold enrichment (6-mer frequency, TF over GST control); with ELK4, 1.39 fold enrichment (6-mer frequency, TF over GST control); in the experiment with ETV2, 1.35 fold enrichment (6-mer frequency, TF over GST control); with ELF3, 1.5 fold enrichment (6-mer frequency, TF over GST control); in the experiment with CRX, 1.62 fold enrichment (6-mer frequency, TF over GST control). Moreover, the binding signal with ETV1 was 1.39 fold enrichment (6-mer frequency, TF over GST control).
